SW480 rereplic = A quantitative high throughput screen for small molecules that induce DNA re-replication in SW480 colon adenocarcinoma cells | SW480 DNA re-replication, Hoechst DNA content imaging, 48 h | Potency, µM (top dose mostly 46.1 µM), without a hit: at the highest dose re-replication activation, hits mostly activators | 1.8% of 340,000 active; note: potency is the fitted concentration of half-maximal effect; % of control where 0% means no effect; nearly all actives have a fitted effect of over 55% in size
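Image-based read-out: total Hoechst fluorescence of nuclei (405 nm excitation, 500-530 nm emission), with hits raising the fraction of high-intensity nuclei. SW480 colon cells incubated 48 hr with compounds at 37 C.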
MCF10A rerep = A quantitative high throughput screen for small molecules that induce DNA re-replication in MCF 10a normal breast cells. MCF 10A DNA re-replication, Hoechst nuclear intensity, 48 h. Potency, µM (titrated, usually from 46.1 µM), inactives show at the top dose activity, positive = re-replication, most hits filed as activators. 2.9% of 350,000 active; note: potency is the fitted concentration of half-maximal effect; % of control where 0% means no effect; nearly all actives have a fitted effect of over 50% in size
KB-V1 cytotox = qHTS assay for MDR1-selective chemotherapeutics: Primary screen using the drug-selected MDR subline cells KB-V1; KB-V1 MDR cells viability, CellTiter-Glo, 72 h; Potency, µM (highest dose often 46.1 µM), usual class: cytotoxic; 3.4% of 400,000 active; AID 1347076, 2019; note: potency is the fitted concentration of half-maximal effect; % is set by controls: 0 for no effect and ±100 for the full control effect; nearly all actives have a fitted effect of over 60% in size
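In this primary screen, KB-V1 cells overexpressing P-gp are incubated with library compounds (lowest to highest concentration) for 72 h at 37 degrees C before a luminescent ATP viability read.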
IL-1B inflam inh = qHTS for Inhibitors of Inflammasome Signaling: IL-1-beta AlphaLISA Primary Screen; AID 743279, 2014; THP-1 LPS/ATP IL-1B secretion, AlphaLISA, 16 h; stronger effect = lower value; activity change, % at 57.5 µM; 4.7% of 360,000 active; in the data active = activity change below about -50%; inconclusive = mostly about -30% to -49%; note: % is set by controls: 0 for no effect and ±100 for the full control effect
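THP-1 cells pretreated 1 hr with compounds (up to 57.5 uM final), then stimulated with LPS (250 ng/mL final) plus ATP (1.25 mM final); secreted IL-1B measured by AlphaLISA after 16 hr, decreased signal indicating inhibition.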
KB-3-1 cytotox = qHTS assay for MDR1-selective chemotherapeutics: Primary screen using the parental adenocarcinoma cell KB-3-1; KB-3-1 viability, CellTiter-Glo ATP luminescence, 72 h; 1.4% of 400,000 active; Potency, µM (titrated, usually from 46.1 µM), hits mostly cytotoxic; note: potency is the fitted concentration of half-maximal effect; % is set by controls: 0 for no effect and ±100 for the full control effect; nearly all actives have a fitted effect of over 60% in size
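Parental KB-3-1 adenocarcinoma cells in phenol-red-free DMEM with 10% FBS were pin-treated with compounds at several concentrations, incubated 72 h at 37 °C, and viability read by CellTiter-Glo luminescence; concentration-effect curves were fitted after normalization.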
Active calls of the source: *; ! = not active in a repeat; [ ] = another dose, or the depositor's remark. The list is not random: actives were taken first. Their share in the collection is about 9.9%. Unless noted, calls come from the whole dose curve; as a rule, active = well fitted curve in the direction sought with a large enough effect; inconclusive = small, poorly fitted or top-dose-only effect, or another doubt; inactive = no such curve, though single readings can be large; an effect the other way counts as inactive or inconclusive.

What do the screens show for `CCOC(=O)N1CCN(C(=O)CSc2ccc(C(=O)OC)cc2[N+](=O)[O-])CC1`?
SW480 rereplic: -16%; MCF10A rerep: 2%; KB-V1 cytotox: inactive; IL-1B inflam inh: -12; KB-3-1 cytotox: inactive

Results for CC1CN(C(=O)COc2coc(CN3CCc4ccccc4C3)cc2=O)CC(C)O1 (stereo unspecified) ?
SW480 rereplic: -4%; MCF10A rerep: 0%; KB-V1 cytotox: inactive; IL-1B inflam inh: 15; KB-3-1 cytotox: inactive

Results for Cc1ccn2c(NCc3ccccc3)c(-c3cccc(SC4CCCCC4)c3)nc2c1 ?
SW480 rereplic: -10%; MCF10A rerep: 21µM*; KB-V1 cytotox: 21µM*!; IL-1B inflam inh: -79*!; KB-3-1 cytotox: inconclusive

How did CC(=O)c1ccc(NC(=O)c2cn(C)c(=O)c3ccccc23)cc1 do in these assays?
KB-V1 cytotox: inconclusive; IL-1B inflam inh: 17; KB-3-1 cytotox: inactive

What do the screens show for `O=C(Nc1ccccc1)N1CCCC(c2nc(-c3cccs3)no2)C1` (stereo unspecified)?
SW480 rereplic: -4%; MCF10A rerep: 0%; KB-V1 cytotox: 12µM*; IL-1B inflam inh: 16; KB-3-1 cytotox: inactive

What do the screens show for `O=C(/C=C/c1ccccc1[N+](=O)[O-])c1ccccc1Br`?
SW480 rereplic: inconclusive; MCF10A rerep: inconclusive; KB-V1 cytotox: inconclusive; IL-1B inflam inh: -104*; KB-3-1 cytotox: inconclusive

What do the screens show for `Cn1c(-c2ccccc2)c(CCO)c2ccccc21`?
SW480 rereplic: 20%; MCF10A rerep: 37%; KB-V1 cytotox: inactive; IL-1B inflam inh: 10; KB-3-1 cytotox: inconclusive

What do the screens show for `CC(=O)Nc1ccc(NC(=O)c2cc(-c3cc(C)cc(C)c3O)n[nH]2)cc1`?
SW480 rereplic: -24%; MCF10A rerep: 10%; KB-V1 cytotox: inactive; IL-1B inflam inh: -5; KB-3-1 cytotox: inconclusive

Results for CN(Cc1nc2ccccc2c(=O)[nH]1)CC(O)COCc1ccco1 (stereo unspecified) ?
SW480 rereplic: -7%; MCF10A rerep: inconclusive; KB-V1 cytotox: inactive; IL-1B inflam inh: 15; KB-3-1 cytotox: inactive

How did O=C1C2CCCCN2C(=O)N1CCN1CCN(c2cccc(Cl)c2)CC1 (stereo unspecified) do in these assays?
SW480 rereplic: -3%; MCF10A rerep: 0%; KB-V1 cytotox: inactive; IL-1B inflam inh: 27; KB-3-1 cytotox: inactive

Results for O=C(Nc1ccc([N+](=O)[O-])cc1Cl)c1cc(Cl)ccc1O ?
SW480 rereplic: 3.2µM*!; MCF10A rerep: inconclusive; KB-V1 cytotox: 1µM*; IL-1B inflam inh: -64*; KB-3-1 cytotox: 1.2µM*

What do the screens show for `CCOc1ccc(OCc2ccc(C(=O)NN=Cc3ccc[nH]3)cc2)cc1`?
SW480 rereplic: 9%; MCF10A rerep: inconclusive; KB-V1 cytotox: inactive; IL-1B inflam inh: inconclusive; KB-3-1 cytotox: 2.3µM*

Results for COc1cccc(CN(C)C(=O)c2ccc(Cl)c(S(=O)(=O)N3CCCCCC3)c2)c1OC ?
SW480 rereplic: -23%; MCF10A rerep: 7%; KB-V1 cytotox: inconclusive; IL-1B inflam inh: -53*; KB-3-1 cytotox: inactive

What do the screens show for `COc1ccc(N2CCN(C(=O)CSc3nnc4c(C)cc5ccc(C)c(C)c5n34)CC2)cc1`?
SW480 rereplic: -1%; MCF10A rerep: 7%; KB-V1 cytotox: inactive; IL-1B inflam inh: -66*; KB-3-1 cytotox: inactive

Results for Cc1sc(-n2c(C)cc(/C=C3\SC(=S)NC3=O)c2C)c(C#N)c1C ?
SW480 rereplic: 8.2µM*; MCF10A rerep: -2%; KB-V1 cytotox: inactive; IL-1B inflam inh: 24; KB-3-1 cytotox: inconclusive

What do the screens show for `COc1c(Cl)cc(Cl)cc1C(=O)Nc1ccc(CN2CCCCC2)cc1`?
SW480 rereplic: -1%; MCF10A rerep: 12µM*; KB-V1 cytotox: inactive; IL-1B inflam inh: -20; KB-3-1 cytotox: inactive

Results for CCCC1C(=O)Nc2ccccc2N1C(=O)c1ccc(C(C)(C)C)cc1 (stereo unspecified) ?
SW480 rereplic: inconclusive; MCF10A rerep: 26µM*; KB-V1 cytotox: inactive; IL-1B inflam inh: -82*; KB-3-1 cytotox: inactive

How did Cc1nc(N2CCOCC2)c2c(C)c(C(=O)Nc3ccc(F)cc3Cl)sc2n1 do in these assays?
SW480 rereplic: -4%; MCF10A rerep: -5%; KB-V1 cytotox: inactive; IL-1B inflam inh: -14; KB-3-1 cytotox: inactive

Bioassay records as filed in PubChem.
